Source: PubChem BioAssay (NCATS)
Inconclusive results are not listed. Activity calls are given as the source filed them. Unless noted, calls follow the shape of the dose curve; as a rule, active = well fitted curve in the direction sought with a large enough effect; inconclusive = small, poorly fitted or top-dose-only effect, or another doubt; inactive = no such curve, though single readings can be large; an effect the other way counts as inactive or inconclusive.

Experiments:
[1] = qHTS assay for measurement of the activity of small molecule inhibitors on Zika virus induced Caspase-3 activity in human iPSC derived neural progenitor cells (hNPCs) (AID 1224857); also: nearly all actives have a fitted effect of over 65% in size
Outline: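 Zika virus (2 FFU/cell) infection of human iPSC-derived NPCs, 6 h, following 1 h compound preincubation. Read-out: Caspase-Glo 3/7 luminescence.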

[2] = qHTS assay for measurement of the activity of small molecule inhibitors on Zika virus induced Caspase-3 activity in human astrocytoma cells (AID 1224859)
Outline: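 Caspase activation in ZIKV-infected SNB-19 cells (2 FFU/cell, 6 h) measured by Caspase-Glo 3/7 luminescence after 30 min RT; compound pre-incubated 1 h; normalised to uninfected and infected controls.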

[3] = qHTS assay to identify small molecule inhibitors of chordoma cells - UCH-1 (AID 1259355); also: nearly all actives have a fitted effect of over 55% in size; also: potency is read from the fitted curve at half-maximal effect; series mostly up to about 46 µM
Outline: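 Luminescent ATP read-out (CellTiter-Glo, 30min at room temperature) measured viability of UCH-1 cells exposed for 48hr to test drugs at 15 concentrations, co-dosed with a five-agent combination of auranofin, camptothecin, doxorubicin, rubitecan and topotecan.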

[4] = qHTS assay to identify small molecule inhibitors of chordoma cells - UCH-2 (AID 1259356); also: series mostly up to about 46 µM
[5] = P-glycoprotein substrates identified in KB-8-5-11 adenocarcinoma cell line, qHTS therapeutic library screen (AID 1346987); also: nearly all actives have a fitted effect of over 65% in size; also: potency is read from the fitted curve at half-maximal effect
Outline: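 KB-8-5-11, a colchicine-selected P-gp-overexpressing KB-3-1 subline, was grown without colchicine for the assay. Cells were seeded at 500 cells/well, dosed in concentration-response and incubated 72 h at 37 degree C, 5% CO2. Viability was read by CellTiter-Glo luminescence.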

[6] = Natriuretic polypeptide receptor (hNpr1) antagonism - Pilot counterscreen GloSensor control cell line (AID 1347045; calls by dose curve; also: series mostly up to about 38 µM)
Outline: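 HEK293 cGMP GloSensor cells preloaded 2 h with 2% GloSensor reagent, then compound 30 min before baseline luminescence read. Stimulated with 50 uM sodium nitroprusside, 20 min at room temperature, then read again; counterscreen for Npr1 antagonism.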

[7] = molecular target: Atrial natriuretic peptide receptor 1 (Homo sapiens) (UniProt P16066); assay: Natriuretic polypeptide receptor (hNpr1) antagonism - Pilot screen (AID 1347049; calls by dose curve;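 also: agonist-evoked cGMP luminescence read 20 min after hNppA addition; series mostly up to about 58 µM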)
Outline: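 HEK293 cells co-expressing hNpr1 and the GloSensor pGS-40F cGMP luciferase sensor were preloaded with 2% GloSensor reagent for 2 h. Compounds were added for 30 min at room temperature, then cells were stimulated with 0.1 nM hNppA for 20 min before luminescence readout.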

[8] = molecular target: Atrial natriuretic peptide receptor 2 (Homo sapiens) (UniProt P20594); assay: Natriuretic polypeptide receptor (hNpr2) antagonism - Pilot subtype selectivity assay (AID 1347050; calls by dose curve)
Outline: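 cGMP-sensor HEK293/hNpr2 cells; 2% GloSensor reagent 2 h RT; compounds 30 min; baseline luminescence read; 1 nM hNppC agonist 20 min RT; final luminescence read by CCD camera. Antagonism = reduced post-agonist signal.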

[9] = NS1 protein of Zika virus - qHTS assay to identify small molecule inhibitors in human HEK 293 cells (AID 1347053); also: series mostly up to about 46 µM; nearly all actives have a fitted effect of over 55% in size
Outline: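 Inhibition of NS1 expression was scored in HEK 293 cells given compound 1 h ahead of MR766 virus (MOI = 0.5). Following 24 h at 37 C, two anti-NS1 antibodies generated a TR-FRET signal, scaled between uninfected and infected controls.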

[10] = P-glycoprotein substrates identified in KB-3-1 adenocarcinoma cell line, qHTS therapeutic library screen (AID 1346986); conditions: outcome: dose series up to 44.5 µM; also: nearly all actives have a fitted effect of over 60% in size
Outline: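 Resistance attributable to P-gp was assessed by comparing AC50 in KB-8-5-11 with parental KB-3-1 and by tariquidar reversal. Cells were exposed 72 h and viability read by CellTiter-Glo.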

Measured: Potency

Chain of Atrial natriuretic peptide receptor 2 (Homo sapiens) (P20594 whole entry, looked up): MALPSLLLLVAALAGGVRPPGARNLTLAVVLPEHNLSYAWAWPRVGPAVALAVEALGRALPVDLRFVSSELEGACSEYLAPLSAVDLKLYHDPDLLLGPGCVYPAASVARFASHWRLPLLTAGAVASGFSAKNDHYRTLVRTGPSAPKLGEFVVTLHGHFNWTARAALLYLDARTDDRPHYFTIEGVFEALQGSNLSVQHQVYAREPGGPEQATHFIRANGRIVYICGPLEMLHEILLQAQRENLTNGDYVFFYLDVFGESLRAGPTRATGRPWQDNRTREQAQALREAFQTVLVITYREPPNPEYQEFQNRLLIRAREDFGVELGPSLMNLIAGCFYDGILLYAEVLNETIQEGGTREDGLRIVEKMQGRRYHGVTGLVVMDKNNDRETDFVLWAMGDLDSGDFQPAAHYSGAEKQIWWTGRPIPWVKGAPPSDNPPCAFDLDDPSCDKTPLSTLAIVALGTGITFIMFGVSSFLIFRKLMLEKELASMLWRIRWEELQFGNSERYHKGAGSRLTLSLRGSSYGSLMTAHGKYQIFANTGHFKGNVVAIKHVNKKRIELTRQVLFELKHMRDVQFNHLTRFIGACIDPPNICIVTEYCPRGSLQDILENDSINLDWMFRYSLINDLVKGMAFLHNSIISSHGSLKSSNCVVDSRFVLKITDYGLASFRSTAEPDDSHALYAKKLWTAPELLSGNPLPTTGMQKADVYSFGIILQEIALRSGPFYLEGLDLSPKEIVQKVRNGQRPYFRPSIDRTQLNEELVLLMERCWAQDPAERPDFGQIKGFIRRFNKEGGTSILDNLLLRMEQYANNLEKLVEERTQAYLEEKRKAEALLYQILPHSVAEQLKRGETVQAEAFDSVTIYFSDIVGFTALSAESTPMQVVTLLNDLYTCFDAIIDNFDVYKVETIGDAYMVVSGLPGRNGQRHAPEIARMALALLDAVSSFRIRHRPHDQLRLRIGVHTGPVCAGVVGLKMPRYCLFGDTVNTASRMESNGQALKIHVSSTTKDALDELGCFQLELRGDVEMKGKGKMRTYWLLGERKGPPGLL
Chain of Atrial natriuretic peptide receptor 1 (Homo sapiens) (P16066 whole entry, looked up): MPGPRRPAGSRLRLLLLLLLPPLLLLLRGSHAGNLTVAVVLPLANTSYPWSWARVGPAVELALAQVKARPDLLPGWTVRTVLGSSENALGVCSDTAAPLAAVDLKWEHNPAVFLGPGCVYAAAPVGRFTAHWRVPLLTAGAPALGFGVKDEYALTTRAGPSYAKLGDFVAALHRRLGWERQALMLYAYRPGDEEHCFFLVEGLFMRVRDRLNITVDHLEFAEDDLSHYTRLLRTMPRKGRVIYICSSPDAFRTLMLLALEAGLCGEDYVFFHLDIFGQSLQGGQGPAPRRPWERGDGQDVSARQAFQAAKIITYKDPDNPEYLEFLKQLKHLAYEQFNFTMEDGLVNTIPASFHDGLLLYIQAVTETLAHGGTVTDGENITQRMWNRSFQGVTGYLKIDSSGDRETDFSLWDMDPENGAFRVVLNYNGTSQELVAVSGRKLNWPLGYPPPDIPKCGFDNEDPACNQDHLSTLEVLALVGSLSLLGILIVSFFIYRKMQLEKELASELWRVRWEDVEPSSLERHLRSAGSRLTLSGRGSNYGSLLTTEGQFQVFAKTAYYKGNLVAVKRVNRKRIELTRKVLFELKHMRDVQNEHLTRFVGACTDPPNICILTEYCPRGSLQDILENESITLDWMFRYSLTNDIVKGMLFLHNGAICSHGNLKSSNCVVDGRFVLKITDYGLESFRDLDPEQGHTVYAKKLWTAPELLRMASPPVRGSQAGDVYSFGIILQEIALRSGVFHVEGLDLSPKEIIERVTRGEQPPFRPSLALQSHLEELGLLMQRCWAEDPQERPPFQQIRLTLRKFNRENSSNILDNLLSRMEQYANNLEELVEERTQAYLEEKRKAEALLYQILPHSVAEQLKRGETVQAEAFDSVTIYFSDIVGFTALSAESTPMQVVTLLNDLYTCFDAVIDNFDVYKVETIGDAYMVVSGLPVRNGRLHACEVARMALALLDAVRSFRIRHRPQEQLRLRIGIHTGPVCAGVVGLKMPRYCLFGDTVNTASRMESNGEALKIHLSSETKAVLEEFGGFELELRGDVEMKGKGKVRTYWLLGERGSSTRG

CO[C@@]1(NC(=O)CSCC#N)C(=O)N2C(C(=O)O)=C(CSc3nnnn3C)CS[C@@H]21
not listed: [10]
inactive: all other assays above

NC(Cc1ccc(Cl)cc1)C(=O)O (centres undefined)
not listed: [10]
inactive: all other assays above

Cc1cc(C)c(/C=C2\C(=O)Nc3ccccc32)[nH]1
not listed: [5] | [8]
inactive: all other assays above

CN/C(=C\[N+](=O)[O-])NCCSCc1ccc(CN(C)C)o1
not listed: [10]
inactive: all other assays above

CN(C)CCOC(=O)COc1ccc(Cl)cc1
not listed: [10]
inactive: all other assays above

FC(F)(F)c1ccccc1-n1ccnc1
not listed: [10]
inactive: all other assays above

C(=C\c1ccccc1)/CN1CCN(C(c2ccccc2)c2ccccc2)CC1
not listed: [10]
inactive: all other assays above

COc1cc2c(cc1OC)-c1cc(=Nc3c(C)cc(C)cc3C)n(C)c(=O)n1CC2
active: [3] 25.1 µM | [5] 25.9 µM
not listed: [9] | [10]
inactive: all other assays above

COC(=O)[C@H]1[C@H]2C[C@@H]3c4[nH]c5cc(OC)ccc5c4CCN3C[C@H]2C[C@@H](OC(=O)c2cc(OC)c(OC)c(OC)c2)[C@@H]1OC
not listed: [10]
inactive: all other assays above

NC(=O)c1cn(Cc2c(F)cccc2F)nn1
not listed: [10]
inactive: all other assays above

CC(=O)OC(C)C[N+](C)(C)C (centres undefined)
not listed: [10]
inactive: all other assays above

CC(C)(C)NCC(O)c1cc(O)cc(O)c1 (centres undefined)
not listed: [10]
inactive: all other assays above

CN(C)[C@@H]1C(=O)C(C(N)=O)=C(O)[C@@]2(O)C(=O)C3=C(O)c4c(O)ccc(Cl)c4[C@@H](O)[C@H]3C[C@@H]12
not listed: [10]
inactive: all other assays above

CCCN(CCC)C(=O)C(CCC(=O)O)NC(=O)c1ccccc1 (centres undefined)
not listed: [10]
inactive: all other assays above

O=C(CCNNC(=O)c1ccncc1)NCc1ccccc1
not listed: [10]
inactive: all other assays above

CCOC(=O)C1=C(C)NC(C)=C(C(=O)OC)C1c1cccc(Cl)c1Cl (centres undefined)
not listed: [10]
inactive: all other assays above

C=CCc1ccccc1OCC(O)CNC(C)C (centres undefined)
not listed: [10]
inactive: all other assays above

C[C@@H](O)[C@H]1C(=O)N2C(C(=O)O)=C(SCCN=CN)C[C@H]12
not listed: [10]
inactive: all other assays above

CC(=O)Nc1nnc(S(N)(=O)=O)s1
not listed: [10]
inactive: all other assays above

CCN(CC)CCNC(=O)c1cc(S(C)(=O)=O)ccc1OC
not listed: [10]
inactive: all other assays above

O=C1CC2(CCCC2)CC(=O)N1CCCCN1CCN(c2ncccn2)CC1
active: [5] 9.2 µM
not listed: [10]
inactive: all other assays above

N[C@@H](COP(=O)(O)O)C(=O)O
not listed: [10]
inactive: all other assays above

CC(=O)OCC1=C(C(=O)O)N2C(=O)[C@@H](NC(=O)Cc3cccs3)[C@H]2SC1
not listed: [10]
inactive: all other assays above

CC(=O)[C@@]1(O)CC[C@H]2[C@@H]3CCC4=CC(=O)CC[C@]4(C)[C@H]3CC[C@@]21C
not listed: [10]
inactive: all other assays above
